Screening results as filed in PubChem.
Compounds with a hit are over-represented: about 7.9% of the library has one in this group of screens.
SW480 rerep – DNA re-replication induction in SW480 cells; SW480 DNA re-replication, Hoechst DNA content imaging, 48 h; Potency, µM (titrated, usually from 46.1 µM), without a hit: at the top dose re-replication activation, hits mostly activators; 1.8% of 340,000 active; further: % of control where 0% means no effect; nearly all actives have a fitted effect of over 55% in size
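Hoechst fluorescence of nuclei (405 nm excitation, 500-530 nm emission) measured by plate-scanning imager after 48 hr compound exposure at 37 C; re-replication scored as increased number of nuclei with elevated intensity.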
HT1080NT lethal – kills 2HG-producing HT-1080-NT fibrosarcoma cells; HT-1080-NT fibrosarcoma viability, CellTiter-Glo ATP luminescence, 48 h; Potency, µM (titrated, usually from 46.1 µM), for inactives: at the top dose activity, negative = less viability, actives largely listed as cytotoxic; 1.6% of 360,000 active; AID 686970;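 further: NT is the 2HG producing partner of a matched IDH1 knockdown line; 0% = DMSO-treated cells and -100% = media-only wells without cells; nearly all actives have a fitted effect of over 55% in size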
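Viability of the 2HG-overproducing fibrosarcoma line after 48 hours of compound exposure at 37 degrees C was determined by luminescence with CellTiter-Glo, and concentration-effect curves were then fitted and categorized.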
KB-V1 cytotox – KB-V1 MDR subline cytotoxicity. KB-V1 MDR cells viability, CellTiter-Glo, 72 h. Potency, µM (titrated, usually from 46.1 µM), most hits filed as cytotoxic. 3.4% of 400,000 active. AID 1347076; further: on the % scale 0 is the no-effect control and ±100 the full control effect; nearly all actives have a fitted effect of over 60% in size
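Cytotoxicity via CellTiter-Glo luminescence after 72 h compound exposure at 37 degrees C. Cells: drug-selected KB-V1 line, DMEM phenol-red free plus 10% FBS. Compounds tested at multiple concentrations; normalized data fitted to concentration-effect curves.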
KB-3-1 tox – KB-3-1 parental cell cytotoxicity. Potency, µM (titrated, usually from 46.1 µM), hits mostly cytotoxic. 1.4% of 400,000 active. KB-3-1 viability, CellTiter-Glo ATP luminescence, 72 h; further: on the % scale 0 is the no-effect control and ±100 the full control effect; nearly all actives have a fitted effect of over 60% in size
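Multi-concentration cytotoxicity screen in KB-3-1 cells grown in DMEM lacking phenol red with 10% FBS. After 72 h at 37 °C with compound, ATP-dependent luminescence was recorded.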
MCF10A rereplic – induces DNA re-replication in MCF 10a normal breast cells; MCF 10A DNA re-replication, Hoechst nuclear intensity, 48 h; Potency, µM (doses to about 46.1 µM), for inactives: at the highest dose activity, positive = re-replication, usual class: activators; 2.9% of 350,000 active; AID 624296; further: % of control where 0% means no effect; nearly all actives have a fitted effect of over 50% in size
HT1080 IDH1KD tx – kills HT-1080 cells with IDH1 knockdown. HT-1080 IDH1 knockdown viability, ATP luminescence, 48 h. Potency, µM (doses to about 46.1 µM), inactives show at the highest dose activity, negative = toxicity, most hits filed as cytotoxic. 2% of 360,000 active. AID 686971;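 further: 0% = DMSO wells and -100% = cell-free medium wells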
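Using the IDH1-knockdown HT-1080 line run in the same batch and compound series as the NT line, viability after 48 h at 37 °C was determined by CellTiter-Glo luminescence and expressed as % activity.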
* hit, by the source's call; i = inactive; ? = inconclusive; / = not tested or not shown; [ ] = another dose, or the depositor's remark. The call rests on the fitted dose curve; in most records, active means well fitted curve in the direction sought with a large enough effect; inconclusive means small, poorly fitted or top-dose-only effect, or another doubt; inactive means no such curve, though single readings can be large; an effect the other way counts as inactive or inconclusive. Potency means the concentration at half of the fitted maximal effect.

SMILES | SW480 rerep | HT1080NT lethal | KB-V1 cytotox | KB-3-1 tox | MCF10A rereplic | HT1080 IDH1KD tx
Cc1ccccc1NC(=O)CN1C(=O)S/C(=C\c2ccc(-c3cccc(C(=O)O)c3C)o2)C1=O | 15% | -14% | i | i | 4% | 11%
CC(Sc1nc2ccccc2s1)C(=O)Nc1nnc(C(C)C)s1 (stereo not given) | -8% | -5% | i | i | 0% | 8%
COc1ccccc1-c1noc(-c2ccco2)n1 | -4% | -8% | i | i | 0% | -3%
Cc1cc(C(=O)OCC(=O)N2CC(=O)Nc3ccccc32)c(C)n1-c1ccc(F)cc1 | -2% | -1% | 16µM* | ? | 13% | -4%
COc1ccc(C2SCC(=O)N2CCc2ccc(OC)c(OC)c2)cc1 (stereo not given) | 10µM* | ? | ? | ? | 0.52µM* | 18µM*
CCCN1CCOC(CC(=O)Nc2ccc([N+](=O)[O-])cc2)C1=O (stereo not given) | 1% | 13% | i | i | 0% | 0%
CCCCC1S/C(=N/N=C/c2ccc(OC)cc2)N(Cc2ccc(OC)cc2)C1=O (stereo not given) | ? | -3% | 8.2µM* | i | 2% | -3%
CN(C)c1ccc(/C=N/N(CCO)C2=NS(=O)(=O)c3ccccc32)cc1 | -1% | 3% | i | i | 0% | -2%
COc1ccc(C(=O)C[n+]2ccc3c(c2)nc(-c2ccc(OC)cc2OC)n3C)cc1 | 1% | -14% | i | 15µM* | ? | ?
CCCCOc1ccc(C(=O)OCC(=O)Nc2cc(C)on2)cc1 | 1% | 13% | i | i | 5% | 12%
O=c1[nH]c2ccc(Cl)cc2c(-c2ccccc2)c1SC(=S)N1CCCCC1 | -1% | ? | i | i | ? | 16µM*
CC(C)c1ccc(CN2CCC(n3nccc3NC(=O)C3CCCC3)CC2)cc1 | / | -28% | 5.2µM* | i | / | -20%
c1ccc2c(c1)CCN(C1=Nc3cccc4cccc1c34)C2 | ? | ? | ? | i | 8.2µM* | ?
S=C(NCCC1=CCCCC1)Nc1ccc(Cl)cc1 | 4% | 16% | 7.3µM* | i | 10% | 7%
C/C(=N\NC(=O)C1(C)CC1(Br)Br)c1ccc([N+](=O)[O-])cc1 (stereo not given) | -11% | 1% | i | i | 2% | 0%
CCN1C(=O)C(CC(=O)Nc2ccc(F)cc2)N(CCCN2CCN(c3ccc(F)cc3)CC2)C1=S (stereo not given) | 13% | 29µM* | ? | i | ? | ?
Cc1cccc(C)c1NC(=O)CN(C)C(=O)CSCc1c(C)noc1C | 1% | 2% | i | i | -3% | 0%
N#Cc1cc2c(nc1SCC(=O)Nc1sc3c(c1C#N)CCC3)CCC2 | 15%[9.22 µM] | 21% | i | i | ? | 13%
O=C(c1ccc(CS(=O)c2ccccc2Cl)o1)N1CCOCC1 (stereo not given) | -10% | -3% | i | i | -3% | 11%
CCOC(=O)Nc1ccc2c(c1)N(C(=O)CN(CC)CC)c1ccccc1CC2 | ? | -11% | i | i | -3% | -8%
COc1ccc(C(=O)NC(C(=O)NCc2ccccc2OC)C(C)C)cc1 (stereo not given) | -44% | 7% | i | i | 0.92µM* | 8%
Cc1cccc(N=C2NN=C(c3ccc4c(c3)OCCO4)CS2)c1 | ? | ? | i | i | ? | ?
C=CCSc1nsc(NC(=O)Nc2ccc(F)cc2)n1 | 156% | 16µM* | 21µM* | ? | ? | 2.9µM*
COc1cccc(-c2sc3ccccc3c2-c2ccc(OCCN3CCCCC3)cc2)c1 | ? | -8% | ? | ? | 14% | -15%
COc1cc(OC)c(/C=C/c2c3ccccc3cc[n+]2C)c(OC)c1 | / | / | i | ? | / | /
COCCn1c(=NC(=O)c2ccc(S(=O)(=O)N3CCc4ccccc4C3)cc2)sc2cc(S(N)(=O)=O)ccc21 | -4% | -13% | i | i | -2% | -13%
Cc1ccc2ccc[n+](Cc3ccccc3)c2c1 | 11% | 0% | i | 5.2µM* | 4% | -8%
